Experimental data: PMC5540273 (PLoS ONE, 2017)

Assays:
Details in all cases: concentration: 1 μM, replicates: in singlicate; n = 1
[1] = test system: T1, MST1
T1 construct: gene STK4

[2] = test system: T2, MST2
T2 construct: gene STK3

[3] = test system: T3, MST3
T3 construct: gene STK24

[4] = test system: MST4
[5] = test system: MTOR
[6] = test system: MUSK
[7] = test system: MYLK2
[8] = test system: MYLK4
[9] = test system: MYLK
[10] = test system: MYO3A
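Further: KINOMEscan kinase panel screen.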

Structure (SMILES) | %Inh [1] [%] | %Inh [2] [%] | %Inh [3] [%] | %Inh [4] [%] | %Inh [5] [%] | %Inh [6] [%] | %Inh [7] [%] | %Inh [8] [%] | %Inh [9] [%] | %Inh [10] [%]
NS(=O)(=O)c1cccc(-c2ccc3ncc(N4CCOCC4)nc3c2)c1 [GSK1535721] | 0 | 0 | 0 | 0 | 9 | 0 | 0 | 12 | 2 | 15
O=c1cc(N2CCOCC2)nc2n(Cc3cccc(C(F)(F)F)c3)ccn12 [GSK2297543] | 10 | 0 | 9 | 0 | 4 | 3 | 0 | 2 | 18 | 19
O=c1cc(N2CCOCC2)nc2n(Cc3cccc(Cl)c3Cl)c(C3CC3)nn12 [GSK2358994] | 0 | 41 | 4 | 0 | 0 | 0 | 0 | 0 | 14 | 0
COc1cc2ncn(-c3cc(OCc4sccc4Cl)c(C(N)=O)s3)c2cc1OC [GSK448459] | 21 | 68 | 0 | 0 | 11 | 7 | 31 | 72 | 37 | 12
Cc1ccc(C(=O)NCC(N)=O)cc1-n1c(C)cc(OCc2ccc(F)cc2F)c(Br)c1=O | 13 | 4 | 26 | 0 | 0 | 0 | 12 | 14 | 7 | 14
